Usually inhibition stands for the drop in the measured response relative to a control, in per cent.

The source of these data is ChEMBL document CHEMBL1961873, “Compounds: GSK PKIS; Assays: Nanosyn kinase panel” (2012).

The target in assay [1] is Protein kinase C gamma type (Homo sapiens) (UniProt P05129). The following applies: at 1 µM.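 Note: each value is an averaged percent inhibition of the enzyme.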
Assay [2] deals with T1, Protein kinase C iota type (Homo sapiens) (UniProt P41743).
T1 sequence (whole entry): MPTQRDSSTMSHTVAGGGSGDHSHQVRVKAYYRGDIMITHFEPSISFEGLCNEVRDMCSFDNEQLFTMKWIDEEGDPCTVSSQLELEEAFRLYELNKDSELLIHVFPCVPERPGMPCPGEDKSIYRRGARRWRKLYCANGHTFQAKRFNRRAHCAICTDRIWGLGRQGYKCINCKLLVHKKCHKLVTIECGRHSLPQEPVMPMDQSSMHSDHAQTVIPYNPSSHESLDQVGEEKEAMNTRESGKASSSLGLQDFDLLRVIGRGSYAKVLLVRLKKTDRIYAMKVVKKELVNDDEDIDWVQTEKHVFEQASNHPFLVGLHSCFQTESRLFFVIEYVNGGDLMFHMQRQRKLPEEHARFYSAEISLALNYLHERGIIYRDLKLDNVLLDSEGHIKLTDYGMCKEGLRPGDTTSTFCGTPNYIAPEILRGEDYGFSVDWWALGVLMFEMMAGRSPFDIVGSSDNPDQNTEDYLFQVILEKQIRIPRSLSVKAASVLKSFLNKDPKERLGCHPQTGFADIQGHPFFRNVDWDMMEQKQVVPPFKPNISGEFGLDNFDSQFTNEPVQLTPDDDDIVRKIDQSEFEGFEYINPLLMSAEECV
As to conditions: at 0.1 µM.

The target of assay [3] is T1, Protein kinase C iota type (Homo sapiens). As to conditions: at 1 µM.
The target of assay [4] is Protein kinase C theta type (Homo sapiens) (UniProt Q04759). The following applies: at 0.1 µM.
For assay [5] the target is unchanged. The following applies: at 1 µM.
Assay [6] addresses Protein kinase C beta type (Homo sapiens) (UniProt P05771). As to conditions: at 0.1 µM.
Assay [7] has the same target. The following applies: at 1 µM.
Assay [8] addresses T2, Serine/threonine-protein kinase D1 (Homo sapiens) (UniProt Q15139).
T2 sequence (whole entry): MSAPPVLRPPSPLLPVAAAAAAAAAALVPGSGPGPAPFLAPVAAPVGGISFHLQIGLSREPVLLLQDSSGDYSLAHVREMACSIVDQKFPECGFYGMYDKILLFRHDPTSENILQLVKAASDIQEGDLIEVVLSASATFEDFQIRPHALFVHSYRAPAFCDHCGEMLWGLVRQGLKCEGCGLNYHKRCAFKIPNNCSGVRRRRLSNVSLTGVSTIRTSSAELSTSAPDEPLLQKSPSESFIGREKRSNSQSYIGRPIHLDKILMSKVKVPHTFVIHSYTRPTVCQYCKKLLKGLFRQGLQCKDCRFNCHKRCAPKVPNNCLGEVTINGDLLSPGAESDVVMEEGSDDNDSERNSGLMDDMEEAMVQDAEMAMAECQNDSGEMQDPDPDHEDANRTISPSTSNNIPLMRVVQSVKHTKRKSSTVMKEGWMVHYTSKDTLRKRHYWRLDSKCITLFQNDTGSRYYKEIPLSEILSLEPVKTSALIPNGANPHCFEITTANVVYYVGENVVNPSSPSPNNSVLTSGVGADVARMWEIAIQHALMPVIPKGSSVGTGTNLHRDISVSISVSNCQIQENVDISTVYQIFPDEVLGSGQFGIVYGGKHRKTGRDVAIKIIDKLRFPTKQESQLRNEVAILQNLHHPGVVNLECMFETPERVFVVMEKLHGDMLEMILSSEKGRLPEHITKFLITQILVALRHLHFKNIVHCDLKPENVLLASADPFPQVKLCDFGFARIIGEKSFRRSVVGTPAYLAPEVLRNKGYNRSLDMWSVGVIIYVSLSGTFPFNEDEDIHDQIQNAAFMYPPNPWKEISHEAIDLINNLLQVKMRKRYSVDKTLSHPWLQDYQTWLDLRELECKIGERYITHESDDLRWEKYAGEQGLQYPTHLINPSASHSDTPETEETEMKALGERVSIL
The following applies: at 0.1 µM.

Assay [9] addresses T2, Serine/threonine-protein kinase D1 (Homo sapiens). The following applies: at 1 µM.
Assay [10] deals with T3, Serine/threonine-protein kinase D2 (Homo sapiens) (UniProt Q9BZL6).
T3 sequence (whole entry): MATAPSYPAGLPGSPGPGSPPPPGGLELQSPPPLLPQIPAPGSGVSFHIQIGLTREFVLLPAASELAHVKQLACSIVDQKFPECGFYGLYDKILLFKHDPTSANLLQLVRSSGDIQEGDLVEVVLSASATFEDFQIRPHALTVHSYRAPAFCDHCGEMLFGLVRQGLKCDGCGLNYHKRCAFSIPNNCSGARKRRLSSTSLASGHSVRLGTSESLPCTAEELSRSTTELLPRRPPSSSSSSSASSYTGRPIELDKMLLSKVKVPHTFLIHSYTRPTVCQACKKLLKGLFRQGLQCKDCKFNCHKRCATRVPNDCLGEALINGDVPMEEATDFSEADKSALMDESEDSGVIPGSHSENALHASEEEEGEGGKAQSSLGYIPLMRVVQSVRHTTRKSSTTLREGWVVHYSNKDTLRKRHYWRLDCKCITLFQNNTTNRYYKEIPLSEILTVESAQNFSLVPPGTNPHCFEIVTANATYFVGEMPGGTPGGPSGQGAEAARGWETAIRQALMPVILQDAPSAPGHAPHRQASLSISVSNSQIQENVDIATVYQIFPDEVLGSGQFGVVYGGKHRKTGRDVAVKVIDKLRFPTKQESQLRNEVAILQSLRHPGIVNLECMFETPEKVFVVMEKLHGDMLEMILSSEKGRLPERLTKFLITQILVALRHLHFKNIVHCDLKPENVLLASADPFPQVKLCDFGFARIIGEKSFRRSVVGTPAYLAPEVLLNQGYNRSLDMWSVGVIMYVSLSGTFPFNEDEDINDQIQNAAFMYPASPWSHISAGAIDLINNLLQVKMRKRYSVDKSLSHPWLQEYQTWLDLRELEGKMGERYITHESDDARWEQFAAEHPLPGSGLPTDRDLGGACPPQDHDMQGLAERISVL
As to conditions: at 0.1 µM.

For assay [11], the target named is T3, Serine/threonine-protein kinase D2 (Homo sapiens). As to conditions: at 1 µM.
The target of assay [12] is T4, Serine/threonine-protein kinase D3 (Homo sapiens) (UniProt O94806).
T4 sequence (whole entry): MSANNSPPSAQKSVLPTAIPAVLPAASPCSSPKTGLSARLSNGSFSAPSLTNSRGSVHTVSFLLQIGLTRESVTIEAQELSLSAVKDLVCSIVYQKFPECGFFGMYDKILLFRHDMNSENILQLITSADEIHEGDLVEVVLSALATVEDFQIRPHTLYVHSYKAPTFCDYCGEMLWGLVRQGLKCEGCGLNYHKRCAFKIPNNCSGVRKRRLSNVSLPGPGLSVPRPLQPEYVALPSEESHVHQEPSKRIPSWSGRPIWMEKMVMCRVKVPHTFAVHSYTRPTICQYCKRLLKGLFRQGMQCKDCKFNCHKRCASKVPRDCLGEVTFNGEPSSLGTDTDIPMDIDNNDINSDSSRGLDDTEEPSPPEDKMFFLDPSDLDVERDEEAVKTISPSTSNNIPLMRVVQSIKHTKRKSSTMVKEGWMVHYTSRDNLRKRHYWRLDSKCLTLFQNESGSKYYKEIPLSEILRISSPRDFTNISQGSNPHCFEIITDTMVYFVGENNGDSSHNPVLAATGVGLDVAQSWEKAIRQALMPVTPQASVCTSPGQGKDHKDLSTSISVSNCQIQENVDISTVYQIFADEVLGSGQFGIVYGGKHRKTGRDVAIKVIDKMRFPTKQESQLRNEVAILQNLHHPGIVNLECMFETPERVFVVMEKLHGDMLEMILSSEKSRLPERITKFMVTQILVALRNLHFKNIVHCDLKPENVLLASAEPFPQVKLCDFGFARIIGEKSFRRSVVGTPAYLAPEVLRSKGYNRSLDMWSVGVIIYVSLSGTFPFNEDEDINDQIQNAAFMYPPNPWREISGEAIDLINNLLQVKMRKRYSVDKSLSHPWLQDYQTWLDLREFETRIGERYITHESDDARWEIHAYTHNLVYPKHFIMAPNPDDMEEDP
The following applies: at 0.1 µM.

For assay [13], the target named is T4, Serine/threonine-protein kinase D3 (Homo sapiens). The following applies: at 1 µM.
The target of assay [14] is T5, cGMP-dependent protein kinase 1 (Homo sapiens) (UniProt Q13976).
T5 sequence (whole entry): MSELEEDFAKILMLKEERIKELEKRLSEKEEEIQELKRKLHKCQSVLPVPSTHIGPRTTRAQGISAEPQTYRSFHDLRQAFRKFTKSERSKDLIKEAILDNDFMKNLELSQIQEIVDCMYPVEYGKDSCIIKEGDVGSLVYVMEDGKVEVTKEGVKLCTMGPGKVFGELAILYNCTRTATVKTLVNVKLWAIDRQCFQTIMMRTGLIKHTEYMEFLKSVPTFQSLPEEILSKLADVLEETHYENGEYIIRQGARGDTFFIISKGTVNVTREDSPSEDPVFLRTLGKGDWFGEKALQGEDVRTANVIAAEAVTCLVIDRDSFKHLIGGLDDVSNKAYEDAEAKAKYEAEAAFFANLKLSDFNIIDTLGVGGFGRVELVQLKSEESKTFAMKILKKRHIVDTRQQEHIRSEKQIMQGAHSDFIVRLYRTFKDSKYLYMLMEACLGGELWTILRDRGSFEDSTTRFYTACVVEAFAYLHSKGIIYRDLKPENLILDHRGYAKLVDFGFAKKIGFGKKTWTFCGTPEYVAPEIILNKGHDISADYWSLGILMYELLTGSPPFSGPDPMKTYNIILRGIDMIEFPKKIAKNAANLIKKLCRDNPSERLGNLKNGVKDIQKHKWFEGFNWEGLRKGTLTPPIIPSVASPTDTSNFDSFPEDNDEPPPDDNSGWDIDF
As to conditions: at 0.1 µM.

Assay [15] addresses T5, cGMP-dependent protein kinase 1 (Homo sapiens). The following applies: at 1 µM.
For assay [16], the target named is T6, cGMP-dependent protein kinase 2 (Homo sapiens) (UniProt Q13237).
T6 sequence (whole entry): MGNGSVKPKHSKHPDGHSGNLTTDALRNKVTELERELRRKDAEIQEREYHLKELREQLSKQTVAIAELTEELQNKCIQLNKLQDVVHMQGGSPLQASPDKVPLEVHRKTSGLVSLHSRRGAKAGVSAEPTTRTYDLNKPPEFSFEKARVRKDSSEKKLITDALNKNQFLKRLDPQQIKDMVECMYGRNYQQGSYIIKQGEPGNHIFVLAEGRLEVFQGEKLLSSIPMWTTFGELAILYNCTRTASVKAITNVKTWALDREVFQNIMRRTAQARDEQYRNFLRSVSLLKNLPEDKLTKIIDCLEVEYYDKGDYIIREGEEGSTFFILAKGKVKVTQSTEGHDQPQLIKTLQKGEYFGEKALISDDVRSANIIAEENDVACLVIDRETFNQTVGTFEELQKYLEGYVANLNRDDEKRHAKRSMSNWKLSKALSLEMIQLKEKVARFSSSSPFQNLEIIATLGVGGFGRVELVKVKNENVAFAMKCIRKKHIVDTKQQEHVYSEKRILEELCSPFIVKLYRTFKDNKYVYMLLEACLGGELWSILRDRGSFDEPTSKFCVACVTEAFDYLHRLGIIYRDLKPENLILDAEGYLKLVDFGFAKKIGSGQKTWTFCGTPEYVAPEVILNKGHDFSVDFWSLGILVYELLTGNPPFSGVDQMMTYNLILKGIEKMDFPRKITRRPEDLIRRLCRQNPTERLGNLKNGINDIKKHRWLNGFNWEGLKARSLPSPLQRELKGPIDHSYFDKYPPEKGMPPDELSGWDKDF
As to conditions: at 0.1 µM.

Assay [17] has as its target T6, cGMP-dependent protein kinase 2 (Homo sapiens). As to conditions: at 1 µM.
In assay [18] the target is T7, cAMP-dependent protein kinase catalytic subunit PRKX (Homo sapiens) (UniProt P51817).
T7 sequence (whole entry): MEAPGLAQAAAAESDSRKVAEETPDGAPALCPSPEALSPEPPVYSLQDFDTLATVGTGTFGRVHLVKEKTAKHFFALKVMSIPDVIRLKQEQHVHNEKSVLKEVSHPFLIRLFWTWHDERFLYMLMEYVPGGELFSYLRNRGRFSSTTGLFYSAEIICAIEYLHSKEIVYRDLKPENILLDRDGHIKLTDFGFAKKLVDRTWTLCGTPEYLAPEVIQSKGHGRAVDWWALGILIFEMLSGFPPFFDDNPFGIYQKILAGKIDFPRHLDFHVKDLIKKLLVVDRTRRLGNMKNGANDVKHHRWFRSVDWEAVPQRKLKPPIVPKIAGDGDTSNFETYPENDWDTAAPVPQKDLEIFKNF
As to conditions: at 0.1 µM.

In assay [19] the target is T7, cAMP-dependent protein kinase catalytic subunit PRKX (Homo sapiens). As to conditions: at 1 µM.
Assay [20] addresses Rho-associated protein kinase 1 (Homo sapiens) (UniProt Q13464). As to conditions: at 0.1 µM.

Protein kinase C theta type (Homo sapiens), sequence (Q04759 whole entry, looked up): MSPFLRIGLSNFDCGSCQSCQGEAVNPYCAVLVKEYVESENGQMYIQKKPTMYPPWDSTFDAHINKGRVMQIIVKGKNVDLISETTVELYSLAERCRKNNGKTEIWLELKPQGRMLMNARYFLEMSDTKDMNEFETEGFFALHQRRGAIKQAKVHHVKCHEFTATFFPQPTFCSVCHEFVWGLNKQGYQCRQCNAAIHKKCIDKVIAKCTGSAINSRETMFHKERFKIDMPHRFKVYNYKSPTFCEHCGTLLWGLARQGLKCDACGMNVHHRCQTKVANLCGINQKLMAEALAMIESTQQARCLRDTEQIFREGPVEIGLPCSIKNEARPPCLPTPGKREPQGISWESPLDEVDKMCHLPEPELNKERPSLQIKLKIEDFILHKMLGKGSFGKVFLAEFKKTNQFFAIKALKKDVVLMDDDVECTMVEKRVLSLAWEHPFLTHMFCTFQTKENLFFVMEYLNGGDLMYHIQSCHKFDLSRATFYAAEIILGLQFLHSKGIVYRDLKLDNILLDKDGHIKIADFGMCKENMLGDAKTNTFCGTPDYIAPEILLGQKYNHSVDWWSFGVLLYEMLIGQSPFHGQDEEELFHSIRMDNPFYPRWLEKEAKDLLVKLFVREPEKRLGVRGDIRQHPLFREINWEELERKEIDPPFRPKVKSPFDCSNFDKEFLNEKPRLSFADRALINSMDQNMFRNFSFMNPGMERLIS
Protein kinase C beta type (Homo sapiens), sequence (P05771 2-671 limits assumed): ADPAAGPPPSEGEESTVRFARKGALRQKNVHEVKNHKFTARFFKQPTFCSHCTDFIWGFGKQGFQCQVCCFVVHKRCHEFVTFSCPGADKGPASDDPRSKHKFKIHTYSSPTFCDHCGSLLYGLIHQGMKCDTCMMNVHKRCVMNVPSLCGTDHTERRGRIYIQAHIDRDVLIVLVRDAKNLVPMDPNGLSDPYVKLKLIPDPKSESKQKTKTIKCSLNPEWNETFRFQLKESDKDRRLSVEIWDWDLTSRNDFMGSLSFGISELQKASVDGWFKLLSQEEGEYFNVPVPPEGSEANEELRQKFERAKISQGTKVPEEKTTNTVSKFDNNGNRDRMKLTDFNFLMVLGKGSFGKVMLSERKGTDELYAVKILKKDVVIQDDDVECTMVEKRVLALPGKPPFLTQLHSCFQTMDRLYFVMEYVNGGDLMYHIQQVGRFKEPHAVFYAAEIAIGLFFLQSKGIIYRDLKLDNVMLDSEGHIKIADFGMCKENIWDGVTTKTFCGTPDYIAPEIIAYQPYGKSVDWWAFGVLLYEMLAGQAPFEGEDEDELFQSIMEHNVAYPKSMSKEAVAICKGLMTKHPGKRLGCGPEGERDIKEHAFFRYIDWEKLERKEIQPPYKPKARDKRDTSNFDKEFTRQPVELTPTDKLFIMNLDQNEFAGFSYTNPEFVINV
Rho-associated protein kinase 1 (Homo sapiens), sequence (Q13464 2-1354 limits assumed): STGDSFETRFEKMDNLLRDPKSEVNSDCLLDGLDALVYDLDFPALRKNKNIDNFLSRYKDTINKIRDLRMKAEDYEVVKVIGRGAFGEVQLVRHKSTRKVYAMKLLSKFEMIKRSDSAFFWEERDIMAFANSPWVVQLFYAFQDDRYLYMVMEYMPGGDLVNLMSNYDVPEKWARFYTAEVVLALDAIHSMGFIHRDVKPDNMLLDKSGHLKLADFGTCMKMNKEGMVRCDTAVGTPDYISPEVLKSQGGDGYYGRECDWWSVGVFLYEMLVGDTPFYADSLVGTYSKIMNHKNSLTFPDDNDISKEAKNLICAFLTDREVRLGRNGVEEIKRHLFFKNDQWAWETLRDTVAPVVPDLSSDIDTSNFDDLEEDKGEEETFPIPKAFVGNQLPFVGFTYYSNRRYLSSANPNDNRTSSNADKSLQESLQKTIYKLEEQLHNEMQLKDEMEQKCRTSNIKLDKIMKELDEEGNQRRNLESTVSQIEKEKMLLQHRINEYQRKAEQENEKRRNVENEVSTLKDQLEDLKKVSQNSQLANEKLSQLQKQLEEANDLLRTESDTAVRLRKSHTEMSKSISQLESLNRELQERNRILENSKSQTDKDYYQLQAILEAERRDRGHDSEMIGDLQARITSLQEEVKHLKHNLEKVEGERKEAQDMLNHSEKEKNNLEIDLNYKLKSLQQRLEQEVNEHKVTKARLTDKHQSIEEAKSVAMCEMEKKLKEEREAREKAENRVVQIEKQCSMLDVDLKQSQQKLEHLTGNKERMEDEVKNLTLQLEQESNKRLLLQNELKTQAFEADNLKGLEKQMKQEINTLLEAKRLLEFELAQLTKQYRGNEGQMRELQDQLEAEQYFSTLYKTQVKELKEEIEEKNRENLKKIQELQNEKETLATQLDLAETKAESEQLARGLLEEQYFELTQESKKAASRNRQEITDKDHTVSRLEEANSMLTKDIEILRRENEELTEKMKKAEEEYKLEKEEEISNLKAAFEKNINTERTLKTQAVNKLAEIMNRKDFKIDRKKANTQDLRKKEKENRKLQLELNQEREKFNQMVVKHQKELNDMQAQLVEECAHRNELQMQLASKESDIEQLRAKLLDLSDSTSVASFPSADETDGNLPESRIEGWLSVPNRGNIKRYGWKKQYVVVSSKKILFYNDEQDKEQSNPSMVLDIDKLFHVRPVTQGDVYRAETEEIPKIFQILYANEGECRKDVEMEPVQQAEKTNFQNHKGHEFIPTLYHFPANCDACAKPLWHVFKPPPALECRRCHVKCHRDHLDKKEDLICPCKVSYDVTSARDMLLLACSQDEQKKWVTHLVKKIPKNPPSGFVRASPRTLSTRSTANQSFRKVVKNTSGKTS

In the case of `NS(=O)(=O)c1ccc(N/N=C2\C(=O)Nc3ccc(-c4cnco4)cc32)cc1`, the inhibition in assay [1] was 4.1%; in assay [2] it was 1%; in assay [3] it was 0.97%; in assay [4] it was 1.05%; in assay [5], 2.96%; in [6] it was 0.38%. Also, the inhibition is 1.12% in assay [7]; -1.79% in assay [8]; 12.6% in assay [9]; -0.15% in assay [10]; 9.15% in [11]; -1.69% in assay [12]. Besides, the inhibition in assay [13] is 7.39%; in [14], 2.42%; in assay [15], 4.22%; in [16] it was 1.06%; in assay [17] it was 12.7%; in assay [18], 1.53%. In addition, the inhibition in [19] was 1.83%; in assay [20], 6.06%.

Regarding `NC(=O)Cc1ccccc1Oc1nccc(-c2c(-c3ccc(F)cc3)ncn2C2CCNCC2)n1`, the inhibition in assay [1] was 0.76%; in assay [2] it was 0%; in assay [3], 0.16%; in [4] it was 0.43%; in [5] it was -0.38%; in assay [6] it was 1.22%. In addition, the inhibition in assay [7] turned out to be 3.91%; in assay [8] it was 4.86%; in assay [9], 8.87%; in assay [10], 4.63%; in [11], 9.53%; in assay [12], 3.95%. Moreover, the inhibition was 8.49% in assay [13]; 1.82% in [14]; 3.89% in assay [15]; 0.97% in [16]; 4.38% in assay [17]; -0.25% in assay [18]. Also, the inhibition in [19] is -1.31%; in [20] it was 0.15%.
